{
  "source": "PubChem BioAssay (NCATS)",
  "note": "“And” between values parts separate entries of the source, which are not always exact repeats. Equal entries are not always repeated. Results filed as inconclusive are left out. Values without a mark were called inactive. The source made the active and inactive calls. Calls follow the shape of the dose curve; as a rule, active = well fitted inhibition curve with a large enough effect; inconclusive = small, poorly fitted or top-dose-only effect; inactive = flat fitted curve, though single readings scatter. Potency is read from the fitted curve at half-maximal effect.",
  "data": [
    {"target": "Luciferin 4-monooxygenase (Photinus pyralis) (UniProt P08659)", "sequence (P08659 whole entry, looked up)": "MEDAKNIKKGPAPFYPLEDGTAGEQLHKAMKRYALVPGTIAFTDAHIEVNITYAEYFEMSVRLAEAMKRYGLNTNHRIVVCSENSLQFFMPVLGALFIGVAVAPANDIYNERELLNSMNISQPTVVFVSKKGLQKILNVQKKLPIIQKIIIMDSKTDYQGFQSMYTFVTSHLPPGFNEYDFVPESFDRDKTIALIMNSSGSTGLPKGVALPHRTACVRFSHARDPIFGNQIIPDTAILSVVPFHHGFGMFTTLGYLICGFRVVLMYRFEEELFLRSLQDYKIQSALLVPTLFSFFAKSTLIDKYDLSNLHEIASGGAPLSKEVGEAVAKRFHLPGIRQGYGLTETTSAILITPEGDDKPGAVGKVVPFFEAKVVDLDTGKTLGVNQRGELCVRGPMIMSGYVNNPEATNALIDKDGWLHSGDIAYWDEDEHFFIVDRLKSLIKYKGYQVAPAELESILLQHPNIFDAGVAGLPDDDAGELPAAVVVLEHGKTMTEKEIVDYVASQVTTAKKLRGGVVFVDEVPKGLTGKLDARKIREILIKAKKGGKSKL", "assay": "Biochemical firefly luciferase enzyme assay for NPC (AID 624030); also: nearly all actives have a fitted effect of over 70% in size;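 as to activity change, negative = inhibition: 0% = DMSO and -100% = full luciferase inhibition by PTC124 control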", "conditions": "purified P. pyralis luciferase, luminescence, 5 min; series mostly up to 58.6 µM; activity change, negative = inhibition: at the top concentration", "source_text": "Charcot-Marie-Tooth-Association [CMTA] National Center for Advancing Translational Sciences [NCATS] Charcot-Marie-Tooth (CMT) disease was first characterized by Jean-Martin Charcot and Pierre Marie in France and, independently, by Howard Henry Tooth in England in 1886. CMT is one of the most common inherited neurological diseases, affecting approximately 1 in 2,500 Americans. […] The most prevalent type of CMT is known as CMT1A and caused by a duplication of the PMP22 gene which leads to over-expression of this protein. PMP22 is a glycosylated intrinsic membrane protein accounting for 2-5% of the myelin protein content, and its over-expression results in demyelination and subsequently axonal loss. A pair of cellular transcription-based assays was developed in the S16 rat Schwann cell lines (Hai, M., et al., 2002) stably transfected with orthogonal reporters - firefly luciferase (Fluc) and beta-lactamase (beta-Lac) - whose expression is driven by an intronic regulatory element of the PMP22 gene (Jones, E.A., et al., 2011) to recapitulate endogenous expression of PMP22. A comprehensive library of approved drugs, the NCGC Pharmaceutical Collection (Huang, R., et al., 2011), was screened in the cross-validating platform of the orthogonal reporter assays to identify drug modulators inhibitory towards PMP22 expression. A set of counter-screens was devised to address non-specific activity of the library. An ATP-dependent CellTiter-Glo assay (developed by Promega Corp) was utilized to control cell viability. In addition, biochemical Fluc enzyme assay was performed to assess direct inhibition of the Fluc enzymatic activity. References Hai, M., Muja, N., DeVries, G.H., Quarles, R.H. and Patel, P.I. Comparative analysis of Schwann cell lines as model systems for myelin gene transcription studies. J Neurosci Res, 2002. 69(4): pp 497-508 Huang, R., Southall, N., Wang, Y., Yasgar A., Shinn P., Jadhav, A. , Nguyen, D.-T. and Austin, C.P., The NCGC pharmaceutical collection: a comprehensive resource of clinically approved drugs enabling repurposing and chemical genomics. Sci Transl Med, 2011. 3(80): p. 80ps16.\nCompounds were transferred to the plates in 23nl, and one microliter/well luciferase enzyme-buffer solution (10 nM P. pyralis luciferase and 50 mM Tris Acetate final concentrations) was dispensed yielding a final reaction volume of […]. Luciferase luminescence was measured by a ViewLux plate reader within 5 minutes of enzyme-buffer addition. The % activity was determined by normalizing to the average readings of PTC124 (a positive control) relative to DMSO (0% Activity). The concentration-effect curves were then classified based on curve quality (r2), response magnitude and degree of measured activity.", "units": {"activity change, negative = inhibition": "%"}, "values": [
      {"smiles": "Cc1cc(-c2ccc(N=Nc3ccc4c(S(=O)(=O)O)cc(S(=O)(=O)O)c(N)c4c3O)c(C)c2)ccc1N=Nc1ccc2c(S(=O)(=O)O)cc(S(=O)(=O)O)c(N)c2c1O", "Potency": "28.7 µM (active) and 14.4 µM (active)"},
      {"smiles": "CCCCC[C@H](O)/C=C/[C@H]1[C@H](O)CC(=O)[C@@H]1C/C=C\\CCCC(=O)O", "activity change, negative = inhibition": 0.527},
      {"smiles": "CCN(CC)CCC(=O)N1c2ccccc2Sc2ccc(C(F)(F)F)cc21", "activity change, negative = inhibition": 4.04},
      {"smiles": "COc1cc2c(cc1OC)[C@@H](Cc1cc(OC)c(OC)c(OC)c1)[N+](C)(CCCOC(=O)CC/C=C/CCC(=O)OCCC[N+]1(C)CCc3cc(OC)c(OC)cc3[C@H]1Cc1cc(OC)c(OC)c(OC)c1)CC2", "note": "(stereo not given in full)", "activity change, negative = inhibition": 8.3},
      {"smiles": "CCCCC", "activity change, negative = inhibition": -0.116},
      {"smiles": "CN=C1C=CC(=C(c2ccc(N(C)C)cc2)c2ccc(N(C)C)cc2)C=C1", "Potency": "14.4 µM (active)"},
      {"smiles": "COc1ccc(/C=C/C(=O)O)cc1", "activity change, negative = inhibition": -16.6},
      {"smiles": "CC(C)(COP(=O)(O)OP(=O)(O)OC[C@H]1O[C@@H](n2cnc3c(N)ncnc32)[C@H](O)[C@@H]1OP(=O)(O)O)C(O)C(=O)NCCC(=O)NCCS", "note": "(stereo not given in full)", "activity change, negative = inhibition": -1.8},
      {"smiles": "C=CC[N+]1([C@H]2C[C@H]3[C@@H]4CC[C@H]5C[C@H](O)[C@@H](N6CCOCC6)C[C@]5(C)[C@H]4CC[C@]3(C)[C@H]2OC(C)=O)CCCC1", "activity change, negative = inhibition": -3.5},
      {"smiles": "CC/C=C\\C/C=C\\C/C=C\\C/C=C\\C/C=C\\CCCC(=O)O", "activity change, negative = inhibition": -9.68},
      {"smiles": "COc1ccc2nc(NC(=O)Nc3ccccc3)sc2c1", "Potency": "0.721 µM (active)"},
      {"smiles": "Cn1c(=O)c2c(ncn2CCOC(=O)C(C)(C)Oc2ccc(Cl)cc2)n(C)c1=O", "activity change, negative = inhibition": 0.678},
      {"smiles": "O=C(Nc1ccc(O)cc1)c1ccccc1O", "Potency": "14.4 µM (active)"},
      {"smiles": "CCCCO", "activity change, negative = inhibition": 0.973},
      {"smiles": "CC(CNC(=O)c1cccnc1)NC(=O)c1cccnc1", "note": "(stereo not given)", "activity change, negative = inhibition": 1.4},
      {"smiles": "CO/N=C(\\C(=O)N[C@@H]1C(=O)N2C(C(=O)[O-])=C(C[n+]3cccc4c3CCC4)CS[C@H]12)c1csc(N)n1", "activity change, negative = inhibition": 2.84},
      {"smiles": "O=C1N=C2SCCN2C(=O)C1Cc1ccc(Cl)cc1", "note": "(stereo not given)", "activity change, negative = inhibition": -4.28},
      {"smiles": "CCCCCCCCCCCC(=O)N(CCO)CCO", "activity change, negative = inhibition": -9.69},
      {"smiles": "C[N+]1(C)[C@@H]2CC(OC(=O)C(O)(c3cccs3)c3cccs3)C[C@H]1[C@@H]1O[C@@H]12", "note": "(stereo not given in full)", "activity change, negative = inhibition": 1.45},
      {"smiles": "C[C@H](N)C(=O)N[C@@H](C)P(=O)(O)O", "activity change, negative = inhibition": 3.5},
      {"smiles": "Oc1cccc(O)c1O", "activity change, negative = inhibition": -13.2},
      {"smiles": "O=C(O)CCC(=O)c1ccc(-c2ccccc2)cc1", "Potency": "4.36 µM (active)"},
      {"smiles": "Oc1ccc(Cl)c2c1CCC2", "activity change, negative = inhibition": -6.04},
      {"smiles": "O=c1n(CC2CO2)c(=O)n(CC2CO2)c(=O)n1CC1CO1", "note": "(stereo not given)", "activity change, negative = inhibition": 2.42},
      {"smiles": "NCCN", "activity change, negative = inhibition": 1.54},
      {"smiles": "CC(C)=CCC/C(C)=C/CC/C(C)=C/CC/C=C(\\C)CC/C=C(\\C)CCC=C(C)C", "activity change, negative = inhibition": 1.17},
      {"smiles": "CC(C)CCC[C@@H](C)[C@H]1CC[C@H]2[C@@H]3CC[C@@H]4C[C@H](O)CC[C@]4(C)[C@H]3CC[C@]12C", "activity change, negative = inhibition": -0.464},
      {"smiles": "O=P(O)(O)OC[C@H]1O[C@](O)(COP(=O)(O)O)[C@@H](O)[C@@H]1O", "activity change, negative = inhibition": 23.1},
      {"smiles": "CO", "activity change, negative = inhibition": 1.01},
      {"smiles": "NC(=O)[C@@H]1CCCN1C(=O)[C@H](Cc1cnc[nH]1)NC(=O)[C@@H]1CCC(=O)N1", "activity change, negative = inhibition": -0.825},
      {"smiles": "N[C@H](CC(=O)O)C(=O)O", "activity change, negative = inhibition": 0.773},
      {"smiles": "O=C(O)c1cc(N=Nc2ccc(O)c(C(=O)O)c2)ccc1O", "Potency": "9.07 µM (active)"},
      {"smiles": "[O]=[Bi][O][Bi]=[O]", "activity change, negative = inhibition": -0.225},
      {"smiles": "CC(CC=O)CCCC(C)(C)O", "note": "(stereo not given)", "activity change, negative = inhibition": 0.556},
      {"smiles": "C[C@]12CC[C@@H]3c4ccc(OC(=O)c5ccccc5)cc4CC[C@H]3[C@@H]1CC[C@@H]2O", "activity change, negative = inhibition": -8.73},
      {"smiles": "O=C(CCCN1CCC(C(=O)c2ccc(F)cc2)CC1)c1ccc(F)cc1", "activity change, negative = inhibition": 1.06},
      {"smiles": "CC1(C)S[C@@H]2[C@H](NC(=O)C3(N)CCCCC3)C(=O)N2[C@H]1C(=O)O", "activity change, negative = inhibition": 0.189},
      {"smiles": "CC(C)(C)CC(C)(C)c1cc(Cc2cc(C(C)(C)CC(C)(C)C)cc(-n3nc4ccccc4n3)c2O)c(O)c(-n2nc3ccccc3n2)c1", "activity change, negative = inhibition": -3.47},
      {"smiles": "CC(=O)N[C@@H]1C(O[C@H]2O[C@H](C(=O)O)C(O)[C@H](O)[C@H]2O)[C@H](O)[C@@H](CO)O[C@H]1O[C@@H]1C(C(=O)O)O[C@@H](O[C@H]2[C@H](O)[C@@H](CO)OC(O)[C@@H]2NC(C)=O)[C@H](O)[C@H]1O", "note": "(stereo not given in full)", "activity change, negative = inhibition": -0.619},
      {"smiles": "COC(=O)CCC[N+](C)(C)C", "activity change, negative = inhibition": -3.66}
    ]}
  ]
}
